Rows were chosen to be rich in hits. Some 0.9% of all compounds tested hit in one or more screens of this group.
TAR Tat displ: HIV-1 TAR-Tat binding disruption | HIV-1 TAR RNA, Tat peptide displacement FRET; stronger effect = higher value | z-score (no concentration beside the values) | actives 0.6% (n = 100,000); active means z-score of 3 or more in at least 2 runs
CDC25B-CDK2 inh: human CDC25B-CDK2/CyclinA binding inhibition. HTRF CDC25B-CDK2/CyclinA binding, anti-His/anti-Flag; stronger effect = higher value. actives 0.72% (n = 94,000). AID 1259370. P30305+P24941. z-score (test concentration not listed); in the data active means z-score above about 3.2
Active calls of the source: *; . = not tested or not shown.

SMILES | TAR Tat displ | CDC25B-CDK2 inh
Cc1cccc(CN[C@H]2CS(=O)(=O)C[C@@H]2S(=O)(=O)c2ccc(F)cc2)c1 | -1.18 | -1.9
COc1ccc(-c2noc(NC3CCCCC3)n2)cc1OC | -0.21 | .
O=C(CCc1nc2sc3c(c2c(=O)[nH]1)CCCCC3)NCCN1CCOCC1 | 5.5* | .
Cc1nc(N2CCC(C)CC2)nc2oc(-c3ccccc3)nc12 | -1.16 | .
N#CC1=C2N=C(N)c3ccccc3N2C2=C(C(=O)CCC2)C1c1cccc(Br)c1 (stereo not given) | -5.1 | 18.1*
Cc1cc(C)c(NC(=O)C(C)Sc2nc3c(c(=O)[nH]2)CCCC3)c(C)c1 (stereo not given) | 1.74 | -1.56
COc1cc(C2Nc3cccc4cccc(c34)N2)ccc1OCc1ccccc1 | 0.66 | -3.08
Cc1[nH]c(=O)[nH]c(=O)c1S(=O)(=O)Nc1ccc(-c2ccno2)cc1 | 1.02 | .
CCOc1cccc(-c2nc3c(c(=O)[nH]2)Cc2cccc(OCC)c2O3)c1O | 7.23* | 0.25
NC(=O)C1CCN(C(=O)CCc2nc3sc4c(c3c(=O)[nH]2)CCCCC4)CC1 | 19.4* | .
O=C(CSc1nnc(-c2cccnc2)o1)NCC1CCCO1 (stereo not given) | 0.82 | -1.21
O=C1CC(c2ccccc2F)C2=C(CC(c3ccccc3Cl)CC2=O)N1 (stereo not given) | 1.35 | -1.38
CCN(CC)S(=O)(=O)N(CC(=O)O)CC(=O)O | 0.75 | .
Oc1c(Cl)cc(Cl)cc1C=Nc1cccnc1 | . | -0.54
N#CC1=C2SCN(c3ccc(Cl)cc3)CN2C(=O)CC1c1cccs1 (stereo not given) | -0.61 | 6.26*
COC(=O)CNC(=O)N1CCN(c2nc3cc(F)ccc3n3cccc23)CC1 | 2.6 | .
O=C(c1ccco1)N(c1cc2sc(=O)oc2c2ccccc12)S(=O)(=O)c1ccccc1 | 1.17 | 19.1*
COc1ccc(-c2cc3nc(C)cc(NCC(C)C)n3n2)cc1OC | 2.6 | -0.86
CCCS(=O)(=O)c1nc(S(=O)(=O)c2ccc(C)cc2)c(NCc2cccnc2)s1 | 0.31 | -1.46
CC(=O)Nc1nc2c(s1)Cc1ccccc1-2 | . | 18.5*
CCn1c(NCc2cc(C)ccc2O)nc2ccccc21 | . | -1.25
CCN(CC)CCNc1cc(C)nc2cc(-c3ccc(OC)c(OC)c3)nn12 | 3.95* | 1.72
O=C(CCc1nc2sc3c(c2c(=O)[nH]1)CCCCC3)N1CCN(Cc2ccc3c(c2)OCO3)CC1 | 10.5* | .
N#CC1=C2SCN(CCc3ccccc3)CN2C(=O)CC1c1ccc(F)cc1 (stereo not given) | 1.09 | -0.26
CCCc1nn2c(=O)cc(CSc3nc4ccccc4[nH]3)nc2s1 | 1.16 | -1.04
SMILES | TAR Tat displ | CDC25B-CDK2 inh
CCCCN(CC)CCCNc1ncnc2onc(-c3ccc(F)cc3)c12 | 0.24 | .
O=C1c2ccccc2-c2onc3c(N4CCN(c5ccc(F)cc5)CC4)cc(NCCO)c1c23 | 2.35 | 6.3
CC(C)Cc1ccc(S(=O)(=O)N2CCC(C)CC2)cc1 | -0.39 | -1.29
C=C(C)C(CCC=C(C)C)C12C[C@@H](CC=C(C)C)C(C)(C)C(CC=C(C)C)(C(=O)/C(=C(/O)c3ccc(O)c(O)c3)C1=O)C2=O (stereo not given in full) | 8.27* | .
CCOC(=O)c1sc(=S)n(-c2ccc(C)cc2)c1N | 1.38 | .
CS(=O)(=O)N1CCc2cc(C(=O)NCc3ccco3)ccc21 | 14.5* | -0.51
CSc1ccc(C2CC(=O)N3CN(c4ccc(F)cc4)CSC3=C2C#N)cc1 (stereo not given) | -4.88 | 5.22*
Fc1ccc(Nc2c3c(nc4ncnn24)CCC3)cc1 | 0.68 | .
O=C1c2ccccc2-c2onc3c(N4CCN(C(=O)c5ccco5)CC4)cc(NCc4ccco4)c1c23 | 15.1* | 1.63
O=C(O)c1cc(O)c2c(c1)[C@@H]([C@H]1c3cc(C(=O)O)cc(O)c3C(=O)c3c(O[C@H]4O[C@H](CO)[C@@H](O)[C@H](O)[C@H]4O)cccc31)c1cccc(O[C@H]3O[C@H](CO)[C@@H](O)[C@H](O)[C@H]3O)c1C2=O | 22* | .
CCc1cc(C(=O)N=Nc2c(O)[nH]c3ccc(Br)cc23)c2ccccc2n1 | . | -0.58
COc1ccc(-c2n[nH]c3c2C(c2cccc(OC)c2)NC3=O)cc1 (stereo not given) | 1.28 | .
CC(=O)Oc1ccc(C2Nc3ccc(C)cc3C3C=CCC32)c(OC(C)=O)c1 (stereo not given) | -5.16 | 0.59
Cc1ccc(CNc2nc(NCCCN3CCOCC3)nc3c2cnn3C)cc1 | 1.89 | .
COc1ccc(-c2coc3cc(O)ccc3c2=O)c(O)c1O | 22.7* | .
O=C(Nc1ccc2c(c1)OCCO2)[C@@H](c1ccccc1)N1Cc2ccccc2C1=O | 0.14 | 0.14
COc1ccccc1C1Nc2cccc3cccc(c23)N1 | 4.01 | -0.15
COC(=O)c1ccc(Nc2cc(N3CCOCC3)c3noc4c3c2C(=O)c2ccccc2-4)cc1 | 3.37 | 7.56*
CC(=O)N1N=C(CSc2nc(C)cc(C)n2)OC1/C(C)=C/c1ccccc1 (stereo not given) | 4.23* | .
Clc1ccc(Cc2nnc3sc(/C=C/c4cccs4)nn23)cc1 | 1.08 | -1.46
Nc1nc(-c2ccc(Cl)cc2)nn1C(=O)C1CCCCC1 | 0.73 | -1.13
O=C(Oc1cc(O)cc2c1C[C@@H](OC(=O)c1cc(O)c(O)c(O)c1)[C@@H](c1cc(O)c(O)c(O)c1)O2)c1cc(O)c(O)c(O)c1 | 30.9* | .
CC(C)(C)c1ccc(C2Nc3cccc4cccc(c34)N2)cc1 | 7.08* | -0.84
CSc1ccc(C2CC(=O)N3CN(c4ccccc4)CSC3=C2C#N)cc1 (stereo not given) | -1.24 | 4.07*
Cc1occc1-c1nnc2sc(-c3ccc(-c4cccc(Cl)c4)o3)nn12 | 1.72 | -0.12
SMILES | TAR Tat displ | CDC25B-CDK2 inh
NC(N)=NC(N)=Nc1ccc2c(c1)OCO2 | . | -1.23
Cc1ccc(CNC(=O)CC(C)CC2=NS(=O)(=O)c3ccccc3N2)o1 (stereo not given) | 0.5 | .
O=C1C[C@@H](c2ccc(O)cc2)Oc2cc(O)cc(O)c21 | 2.87 | .
Cc1cc(-c2ccc(=O)[nH]n2)cc(S(=O)(=O)N2CCc3ccccc32)c1C | 1.01 | .
CCOC(=O)c1cccc(CSc2nc(-c3ccc(C)cc3)c(C#N)c(=O)[nH]2)c1 | -0.39 | 3.43
O=C(NCC1CCCO1)c1cccc(N2C(=O)c3ccc([N+](=O)[O-])cc3C2=O)c1 (stereo not given) | . | 3.46*
C=CCSc1nnc(NC(=O)c2snnc2C)s1 | 1.71 | -0.89
CCOC(=O)CSc1ccc2nnc(-c3ccc(OC)c(OC)c3)n2n1 | . | 0.86
CN(C)c1ccc(C2Nc3ccccc3NC3=C2C(=O)CC(c2cccs2)C3)cc1 (stereo not given) | 0.13 | 7.43*
O=C(Nc1nc(-c2cccnc2)cs1)C1=COCCO1 | 0.68 | .
O=C1CCN(c2cc(Nc3ccc(C(=O)O)cc3)c3c4c(onc24)-c2ccccc2C3=O)CC1 | 26.7* | 14.1
NC(=O)c1cccc2c1NC(C(=O)O)C1CC=CC21 (stereo not given) | 27.2* | 0.33
COc1ccc(C2CC(=O)N3CN(Cc4cccnc4)CSC3=C2C#N)cc1 (stereo not given) | 1.25 | -0.28
COc1ccc(CNc2cc(-c3ccccc3)nc3nncn23)cc1 | 0.51 | 3.9
Cn1c(=O)c2cc3cc(Cl)ccc3nc2c2c(=O)n(-c3ccccc3)c(=O)n(-c3ccccc3)c21 | . | -1.31
Cc1nc(C)c(C(=O)Nc2ccc(N(C)C)cc2)s1 | 0.53 | -2.62

Compound activity as filed in PubChem BioAssay.
